Data: ChEMBL document CHEMBL1961873, “Compounds: GSK PKIS; Assays: Nanosyn kinase panel” (2012)

Legend:
[1] = biological target: T1, Inhibitor of nuclear factor kappa-B kinase subunit epsilon (Homo sapiens) (UniProt Q14164); settings: at 1 µM;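 also: reported values are averaged percent inhibition figures against human IKKε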
T1 sequence (whole entry): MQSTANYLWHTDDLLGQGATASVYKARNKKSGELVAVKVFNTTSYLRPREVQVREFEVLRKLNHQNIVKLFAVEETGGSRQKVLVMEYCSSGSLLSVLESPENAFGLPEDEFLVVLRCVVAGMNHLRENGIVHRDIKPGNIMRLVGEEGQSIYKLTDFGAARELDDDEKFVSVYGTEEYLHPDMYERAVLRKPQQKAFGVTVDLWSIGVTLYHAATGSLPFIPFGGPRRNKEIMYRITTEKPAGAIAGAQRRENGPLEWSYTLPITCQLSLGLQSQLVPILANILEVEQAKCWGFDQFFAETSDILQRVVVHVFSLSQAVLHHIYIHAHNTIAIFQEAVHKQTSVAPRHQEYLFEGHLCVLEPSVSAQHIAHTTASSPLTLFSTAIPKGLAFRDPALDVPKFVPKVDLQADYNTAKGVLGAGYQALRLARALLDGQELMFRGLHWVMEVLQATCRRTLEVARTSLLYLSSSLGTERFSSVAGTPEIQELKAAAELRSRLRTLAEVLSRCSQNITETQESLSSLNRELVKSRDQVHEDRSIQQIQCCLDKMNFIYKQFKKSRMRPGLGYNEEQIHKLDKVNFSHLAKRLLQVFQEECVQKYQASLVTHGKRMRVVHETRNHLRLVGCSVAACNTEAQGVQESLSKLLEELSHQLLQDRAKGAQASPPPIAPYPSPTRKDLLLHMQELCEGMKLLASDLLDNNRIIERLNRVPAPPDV

[2] = biological target: T2, Serine/threonine-protein kinase Nek1 (Homo sapiens) (UniProt Q96PY6); settings: at 0.1 µM
T2 sequence (whole entry): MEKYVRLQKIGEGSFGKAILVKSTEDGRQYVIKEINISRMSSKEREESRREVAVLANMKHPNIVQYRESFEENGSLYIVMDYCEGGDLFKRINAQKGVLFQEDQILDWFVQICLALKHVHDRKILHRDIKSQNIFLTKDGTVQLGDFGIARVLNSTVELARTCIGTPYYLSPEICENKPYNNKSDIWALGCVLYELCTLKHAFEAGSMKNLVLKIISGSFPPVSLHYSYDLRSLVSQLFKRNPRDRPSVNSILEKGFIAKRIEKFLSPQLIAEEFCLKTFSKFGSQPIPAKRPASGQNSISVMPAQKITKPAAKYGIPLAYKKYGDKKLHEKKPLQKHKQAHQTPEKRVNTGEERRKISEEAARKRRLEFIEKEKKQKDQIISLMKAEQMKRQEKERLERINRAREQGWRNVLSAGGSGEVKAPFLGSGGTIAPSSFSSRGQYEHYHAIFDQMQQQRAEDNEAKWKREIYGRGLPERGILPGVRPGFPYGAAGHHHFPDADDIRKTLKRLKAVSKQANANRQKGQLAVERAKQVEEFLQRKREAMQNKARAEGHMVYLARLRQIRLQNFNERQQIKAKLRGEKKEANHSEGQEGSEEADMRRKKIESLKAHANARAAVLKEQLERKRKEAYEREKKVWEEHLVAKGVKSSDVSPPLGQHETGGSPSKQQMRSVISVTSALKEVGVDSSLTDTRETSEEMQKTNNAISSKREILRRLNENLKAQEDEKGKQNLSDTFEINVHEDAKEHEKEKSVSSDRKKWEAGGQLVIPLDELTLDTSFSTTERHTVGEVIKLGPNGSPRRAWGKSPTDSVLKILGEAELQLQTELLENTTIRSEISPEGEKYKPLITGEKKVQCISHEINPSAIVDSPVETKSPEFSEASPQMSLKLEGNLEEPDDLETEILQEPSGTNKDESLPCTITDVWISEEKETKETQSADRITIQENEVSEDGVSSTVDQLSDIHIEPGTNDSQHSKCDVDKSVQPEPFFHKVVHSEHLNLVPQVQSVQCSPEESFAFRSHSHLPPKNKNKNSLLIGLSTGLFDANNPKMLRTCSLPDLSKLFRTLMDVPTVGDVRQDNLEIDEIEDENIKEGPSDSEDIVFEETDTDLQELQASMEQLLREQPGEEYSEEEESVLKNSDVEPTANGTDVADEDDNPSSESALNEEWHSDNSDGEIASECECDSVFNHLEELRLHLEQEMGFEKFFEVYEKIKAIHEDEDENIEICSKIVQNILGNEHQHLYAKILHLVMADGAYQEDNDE

[3] = biological target: T2, Serine/threonine-protein kinase Nek1 (Homo sapiens); settings: at 1 µM
[4] = biological target: T3, Serine/threonine-protein kinase Nek2 (Homo sapiens) (UniProt P51955); settings: at 0.1 µM
T3 sequence (whole entry): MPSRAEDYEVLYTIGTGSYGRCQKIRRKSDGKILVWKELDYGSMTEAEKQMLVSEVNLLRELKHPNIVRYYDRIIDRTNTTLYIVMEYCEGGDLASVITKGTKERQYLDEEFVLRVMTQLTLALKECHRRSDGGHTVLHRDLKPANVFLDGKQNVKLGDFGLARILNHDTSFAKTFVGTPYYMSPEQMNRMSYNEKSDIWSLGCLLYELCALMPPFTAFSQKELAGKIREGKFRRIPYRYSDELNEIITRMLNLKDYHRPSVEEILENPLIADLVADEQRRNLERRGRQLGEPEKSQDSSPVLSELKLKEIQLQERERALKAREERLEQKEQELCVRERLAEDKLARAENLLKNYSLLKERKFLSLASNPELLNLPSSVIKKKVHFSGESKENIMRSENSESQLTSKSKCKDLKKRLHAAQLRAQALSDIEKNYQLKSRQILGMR

[5] = biological target: T3, Serine/threonine-protein kinase Nek2 (Homo sapiens); settings: at 1 µM
[6] = biological target: Serine/threonine-protein kinase Nek6 (Homo sapiens) (UniProt Q9HC98); settings: at 0.1 µM
Chain of Serine/threonine-protein kinase Nek6 (Homo sapiens) (Q9HC98 whole entry): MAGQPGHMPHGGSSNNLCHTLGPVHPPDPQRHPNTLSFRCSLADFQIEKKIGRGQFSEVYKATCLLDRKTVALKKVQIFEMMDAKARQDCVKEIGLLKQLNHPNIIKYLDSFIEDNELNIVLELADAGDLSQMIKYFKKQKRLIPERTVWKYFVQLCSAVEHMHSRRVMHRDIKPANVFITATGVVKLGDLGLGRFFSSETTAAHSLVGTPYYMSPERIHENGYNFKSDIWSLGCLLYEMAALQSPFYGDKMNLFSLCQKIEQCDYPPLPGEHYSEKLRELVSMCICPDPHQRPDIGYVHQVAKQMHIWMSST

[7] = biological target: Serine/threonine-protein kinase Nek6 (Homo sapiens) (UniProt Q9HC98); settings: at 1 µM
[8] = biological target: Serine/threonine-protein kinase Nek7 (Homo sapiens) (UniProt Q8TDX7); settings: at 0.1 µM
Chain of Serine/threonine-protein kinase Nek7 (Homo sapiens) (Q8TDX7 whole entry, looked up): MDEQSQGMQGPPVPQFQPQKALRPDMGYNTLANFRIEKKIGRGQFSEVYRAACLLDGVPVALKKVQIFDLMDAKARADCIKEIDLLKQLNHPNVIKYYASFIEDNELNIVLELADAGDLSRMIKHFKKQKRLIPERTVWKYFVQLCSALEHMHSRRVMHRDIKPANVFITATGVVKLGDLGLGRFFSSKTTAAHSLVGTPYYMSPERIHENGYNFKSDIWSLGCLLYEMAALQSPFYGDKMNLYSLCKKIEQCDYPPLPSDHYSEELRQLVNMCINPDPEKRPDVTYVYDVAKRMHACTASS

[9] = biological target: Serine/threonine-protein kinase Nek7 (Homo sapiens) (UniProt Q8TDX7); settings: at 1 µM
[10] = biological target: T4, Serine/threonine-protein kinase Nek9 (Homo sapiens) (UniProt Q8TD19); settings: at 0.1 µM;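 also: reported value is the mean percent inhibition of NEK9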
T4 sequence (whole entry): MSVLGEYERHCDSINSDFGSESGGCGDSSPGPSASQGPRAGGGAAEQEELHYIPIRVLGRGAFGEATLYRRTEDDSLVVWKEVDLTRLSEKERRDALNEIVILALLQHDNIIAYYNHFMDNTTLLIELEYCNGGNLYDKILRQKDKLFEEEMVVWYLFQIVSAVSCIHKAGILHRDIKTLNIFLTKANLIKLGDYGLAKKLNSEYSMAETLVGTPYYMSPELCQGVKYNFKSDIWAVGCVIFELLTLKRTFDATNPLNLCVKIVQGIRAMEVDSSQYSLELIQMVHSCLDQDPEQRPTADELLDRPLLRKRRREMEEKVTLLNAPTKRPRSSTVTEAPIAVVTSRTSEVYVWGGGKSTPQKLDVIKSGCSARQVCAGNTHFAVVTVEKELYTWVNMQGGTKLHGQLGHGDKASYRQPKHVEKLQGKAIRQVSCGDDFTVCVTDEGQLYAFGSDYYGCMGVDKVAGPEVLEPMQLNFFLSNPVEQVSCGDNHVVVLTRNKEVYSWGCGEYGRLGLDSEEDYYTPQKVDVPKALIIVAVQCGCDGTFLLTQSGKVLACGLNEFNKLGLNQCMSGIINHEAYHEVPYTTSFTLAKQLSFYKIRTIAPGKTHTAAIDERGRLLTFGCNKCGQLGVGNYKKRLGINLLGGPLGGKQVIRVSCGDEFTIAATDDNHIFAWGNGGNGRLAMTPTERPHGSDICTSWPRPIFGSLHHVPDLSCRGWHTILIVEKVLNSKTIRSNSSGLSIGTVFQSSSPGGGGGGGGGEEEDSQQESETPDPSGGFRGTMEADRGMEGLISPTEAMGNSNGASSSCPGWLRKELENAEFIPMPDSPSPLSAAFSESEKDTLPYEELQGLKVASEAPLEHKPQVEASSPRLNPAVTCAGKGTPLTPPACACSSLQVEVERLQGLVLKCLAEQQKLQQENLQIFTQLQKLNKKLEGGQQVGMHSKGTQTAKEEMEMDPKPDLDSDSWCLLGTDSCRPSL

## NC(=O)c1cccc(Nc2nccc(Nc3cccc(F)c3)n2)c1
[1]
  inhibition: 3.29%
[2]
  inhibition: 2.58%
[3]
  inhibition: 5.37%
[4]
  inhibition: 3.22%
[5]
  inhibition: 1.09%
[6]
  inhibition: 0.35%
[7]
  inhibition: 0.89%
[8]
  inhibition: 2.07%
[9]
  inhibition: 1.47%
[10]
  inhibition: 8.72%
